Compounds with a hit are over-represented: about 8.7% of the library has one in this group of screens.
Sfp inh: qHTS Assay for Inhibitors of Bacillus subtilis Sfp phosphopantetheinyl transferase (PPTase) | Potency, µM, for the others: largest response in the series, negative = inhibition, usual class: inhibitors | 310,000 compounds, 3.5% hits | Biochemical Sfp PPTase activity, qHTS;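 note: the enzyme is Sfp with the accession as filed and its product quenches rhodamine fluorescence; 0% = enzyme reaction without inhibitor and -100% = no enzyme wells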
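With Hepes-Na pH 7.6 buffer containing 10 mM MgCl2, Sfp (15 nM) modified BHQ-2-YbbR (12.5 uM) using rhodamine-CoA (5 uM). Two reads 30 minutes apart at 525/598 nm yielded each well's rate.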
ALOX12 inh: Primary qHTS assay for inhibitors of human arachidonate 12S-lipoxygenase (ALOX12): Round 2. Polyunsaturated fatty acid lipoxygenase ALOX12 (Homo sapiens), P18054. purified 12hLO, xylenol orange hydroperoxide absorbance. Potency, µM (doses to about 108 µM), without a hit: top-dose activity change, negative = inhibition, hits mostly inhibitors. 580,000 compounds, 1.1% hits. AID 1671190, 2021; note: % is set by controls: 0 for no effect and ±100 for the full control effect
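Purified human 12hLO (150 nM final) in 25 mM Hepes, 0.01% Triton X-100, pH 7.0 was preincubated 15 min at room temperature with compound. Then 40 uM arachidonic acid was added, 30 min. Hydroperoxide was read by Fe-XO absorbance ratio 573/405 nm.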
G9a block: qHTS Assay for Inhibitors of Histone Lysine Methyltransferase G9a | Histone-lysine N-methyltransferase EHMT2 (Homo sapiens), Q96KQ7 | AID 504332, 2011 | G9a H3K9 monomethylation, AlphaScreen, 2 h | 350,000 compounds, 8.8% hits | Potency, µM (series often up to 102 µM), for the others: top-dose activity, negative = inhibition, actives largely listed as inhibitors; note: % is set by controls: 0 for no effect and ±100 for the full control effect; nearly all actives have a fitted effect of over 75% in size
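Methyltransferase reactions run at room temperature for 2 h (20 nM enzyme, 500 nM biotin-H3K9 peptide, 20 uM SAM) after a 15 min compound preincubation; product detected by AlphaScreen beads and anti-H3K9me1 antibody.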
BAZ2B block: qHTS Assay for Inhibitors of BAZ2B; AID 504333, 2011; Potency, µM (doses to about 114 µM), without a hit: at the top dose activity change, negative = inhibition, most hits filed as inhibitors; Bromodomain adjacent to zinc finger domain protein 2B (Homo sapiens), Q9UIF8; AlphaScreen BAZ2B-H3K14Ac peptide displacement; 360,000 compounds, 4.4% hits; note: % is set by controls: 0 for no effect and ±100 for the full control effect; nearly all actives have a fitted effect of over 60% in size
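AlphaScreen displacement of biotin-H3(5-23)K14Ac peptide (50 nM final) from BAZ2B (50 nM final) in PBS pH 7.4, 0.01% Tween-20; complex preformed 30 min RT, then compounds (top 110 uM) 30 min RT, beads 20 min dark.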
JMJD2A Tudor inh: qHTS Assay for Inhibitors of JMJD2A-Tudor Domain; Lysine-specific demethylase 4A (Homo sapiens), O75164; AlphaScreen JMJD2A-Tudor / H3K4me3 peptide binding; Potency, µM (titrated, usually from 114 µM), for inactives: at the highest dose activity change, negative = inhibition, usual class: inhibitors; 390,000 compounds, 4.4% hits; AID 504339, 2011; note: % is set by controls: 0 for no effect and ±100 for the full control effect; nearly all actives have a fitted effect of over 50% in size
Target sequence (O75164 whole entry, looked up, the tested form may be a part): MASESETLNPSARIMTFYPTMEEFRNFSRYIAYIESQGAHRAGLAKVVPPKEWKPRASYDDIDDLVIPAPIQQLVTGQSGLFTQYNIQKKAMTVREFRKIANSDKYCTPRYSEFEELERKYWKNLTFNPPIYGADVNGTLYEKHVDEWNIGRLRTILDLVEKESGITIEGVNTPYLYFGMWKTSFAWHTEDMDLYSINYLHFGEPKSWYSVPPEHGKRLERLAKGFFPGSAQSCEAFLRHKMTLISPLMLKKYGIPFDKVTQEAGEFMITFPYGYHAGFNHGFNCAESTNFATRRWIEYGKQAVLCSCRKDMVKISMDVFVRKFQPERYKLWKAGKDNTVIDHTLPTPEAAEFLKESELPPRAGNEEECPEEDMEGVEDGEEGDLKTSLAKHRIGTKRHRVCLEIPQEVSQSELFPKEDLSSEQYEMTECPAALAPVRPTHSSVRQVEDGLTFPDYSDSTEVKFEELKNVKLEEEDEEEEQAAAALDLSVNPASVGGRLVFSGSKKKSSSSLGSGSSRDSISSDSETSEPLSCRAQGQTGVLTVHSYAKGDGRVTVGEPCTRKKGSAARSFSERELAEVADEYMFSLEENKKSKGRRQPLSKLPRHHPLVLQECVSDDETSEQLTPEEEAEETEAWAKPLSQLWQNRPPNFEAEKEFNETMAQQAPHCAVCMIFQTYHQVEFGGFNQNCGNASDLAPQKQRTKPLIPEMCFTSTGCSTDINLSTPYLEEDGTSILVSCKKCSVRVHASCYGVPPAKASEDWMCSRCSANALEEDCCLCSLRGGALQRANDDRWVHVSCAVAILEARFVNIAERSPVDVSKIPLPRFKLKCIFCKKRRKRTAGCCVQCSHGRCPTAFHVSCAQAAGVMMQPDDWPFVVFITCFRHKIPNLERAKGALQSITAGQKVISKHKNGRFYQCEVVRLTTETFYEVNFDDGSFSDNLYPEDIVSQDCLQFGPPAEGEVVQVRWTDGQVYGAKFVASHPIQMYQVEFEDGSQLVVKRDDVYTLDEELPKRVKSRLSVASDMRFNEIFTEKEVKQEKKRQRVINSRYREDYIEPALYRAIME
HP1b binding inh: HTS for Inhibitors of HP1-beta Chromodomain Interactions with Methylated Histone Tails; AlphaScreen HP1-beta / biotin-H3K9me3 peptide binding; 390,000 compounds, 0.56% hits; Chromobox protein homolog 1 (Homo sapiens), P83916; AID 540317, 2011; Potency, µM (series often up to 114 µM), for inactives: at the highest dose activity change, negative = inhibition, actives largely listed as inhibitors; note: nearly all actives have a fitted effect of over 70% in size
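AlphaScreen: HP1-beta (50 nM) preformed 30 min with biotin-H3(1-18)K9me3 peptide (50 nM) in PBS pH 7.4, 0.01% Tween-20. Compound added for 30 min at RT, then streptavidin donor/nickel chelate acceptor beads (10 ug/mL) for 30 min.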
An asterisk follows results filed as active; ? = inconclusive; · = not tested or not shown; [ ] = remark or other dose. Calls come from the whole dose curve; as a rule, active = well fitted curve in the direction sought with a large enough effect; inconclusive = small, poorly fitted or top-dose-only effect, or another doubt; inactive = no such curve, though single readings can be large; an effect the other way counts as inactive or inconclusive. Potency is the fitted concentration of half-maximal effect.

SMILES | Sfp inh | ALOX12 inh | G9a block | BAZ2B block | JMJD2A Tudor inh | HP1b binding inh
COc1ccc(N2CCN(C(=O)c3oc4ccccc4c3NC(=O)c3ccccc3OC)CC2)cc1 | · | -18% | 5.6µM* | -18%[57.1 µM] | ? | 14%
CC(C)(C)c1ccc(C(=O)CCCSC2=C(C#N)C(c3ccco3)C3=C(CCCC3=O)N2)cc1 (stereo unspecified) | 50µM* | 0% | ? | 0% | ? | 11%
CCOC(=O)c1cc(-c2ccccc2)sc1NC(=S)Nc1cccc(C)n1 | -20% | 20µM* | · | -7% | -12% | 15%
COc1ccc(C(=O)N/C(=C\c2cn(C)c3ccccc23)C(=O)N2CCN(C)CC2)cc1 | -5% | -30% | 45µM* | -38% | -30% | 41%
O=S(=O)(NCc1ccccc1F)c1ccc2c(c1)OCCO2 | · | -27% | · | · | · | ·
O=C(NCC1CCCOC1)c1cc(-c2ccncc2)nc2ccccc12 (stereo unspecified) | · | -3% | · | · | · | ·
CC(O)CNc1ccc(-c2nc(CCCc3ccccc3)no2)cn1 (stereo unspecified) | · | 66% | · | · | · | ·
Cc1[nH]n(-c2ccccc2)c(=O)c1N=Nc1ccc2c(c1)OCO2 | -1% | 15% | 3.2µM* | 1.8µM* | ? | -4%
CCN(C(=O)CN1CCc2ccccc21)c1c(N)n(Cc2ccccc2)c(=O)[nH]c1=O | -3% | -1% | 28µM* | -16% | -17% | 43%
COc1ccc(NC(=O)CSc2nc3c(cnn3-c3ccccc3)c(=O)[nH]2)c(OC)c1 | · | -9% | · | · | · | ·
Cc1ccccc1CC(=O)Nc1cccc2ncccc12 | · | 38% | · | · | · | ·
CCC(=O)NC(=S)Nc1cccc(NC(=O)c2ccco2)c1 | -18% | 0% | · | -12% | -25%[57.1 µM] | -4%
C#CCNC(=O)C1CN(c2ccccc2)C(=O)N1 (stereo unspecified) | · | -6%[176 µM] | · | · | · | ·
Cc1cc(S(=O)(=O)[C@H]2CS(=O)(=O)C[C@@H]2N2CCN(c3ccc(F)cc3)CC2)ccc1F | · | 29% | · | · | · | ·
Clc1ccc(N2CCN(Cc3ccc(Br)o3)CC2)cc1 | -10% | 0.89µM* | 13µM* | 50µM* | 20µM* | ?
O=Cc1ccc2noc(-c3ccc(Cl)cc3)c2c1 | -5% | ? | 22µM* | -5% | -6% | 23%
COc1cc(NS(=O)(=O)c2ccc(NC(=S)NC(=O)c3ccco3)cc2)nc(OC)n1 | -25% | ? | · | ? | -12% | 10%
N#CCCN(Cc1cccnc1)C(=S)NC(=O)c1ccco1 | 12% | ? | 10µM* | ? | 22µM* | 12%
Oc1ccc(NCc2ccc(OCc3ccccc3Cl)cc2)cc1 | · | ? | 3.2µM* | ? | 50µM* | ?
COc1ccc(CN2CCNC(=O)C2CC(=O)NCCc2nc(C)c(C)s2)cc1C (stereo unspecified) | -13% | 0% | 45µM* | -30% | ? | 5%
c1ccc(C2Nc3cccc4cccc(c34)N2)cc1 | 28µM* | ? | 13µM* | ? | ? | ?
Cc1cc2nc(CO[C@H]3CN(Cc4ccc(S(C)(=O)=O)cc4)C[C@H]3F)[nH]c2cc1C | · | 15%[176 µM] | · | · | · | ·
CCC1=NN2C(=N)/C(=C\c3cccn3-c3ccc(OC)cc3)C(=O)N=C2S1 | -5% | ? | ? | 32µM* | 79µM* | -12%
CCOc1cc(C#N)ccc1OC(=O)c1ccccc1OC | · | 4% | · | · | · | ·
Cc1c2cnn(CC(=O)Nc3c(F)c(F)cc(F)c3F)c(=O)c2c(C)n1Cc1ccccc1F | -10% | 20µM* | ? | 56µM* | ? | -16%
SMILES | Sfp inh | ALOX12 inh | G9a block | BAZ2B block | JMJD2A Tudor inh | HP1b binding inh
COc1ccccc1N1CCN([C@@H]2[C@H](O)[C@H](CO)O[C@@H]2CNC(=O)c2ccccc2)CC1 | · | 22µM* | · | · | · | ·
Cc1ccc(C)c(-n2c(C)nc3c(cnn3-c3ccc(F)cc3)c2=O)c1 | · | 18% | · | · | · | ·
Cc1ccccc1NC(=O)CCC(=O)N/N=C/c1cc([N+](=O)[O-])ccc1O | 0% | ? | -13% | ? | -20% | 20%
Cc1ccc(O)c(C(=O)/C=C/c2ccc3c(c2)OCCO3)c1 | -27% | -9% | 25µM* | 28µM* | 28µM* | ?
CC(C)c1ccc(C(=O)Cn2cnc3c2c(=O)n(C)c(=O)n3C)c(C(C)C)c1 | · | 8% | · | · | · | ·
O=C(c1cc2ccccc2[nH]1)N1CCc2ccccc2C1 | · | 0% | · | · | · | ·
COc1nsnc1NS(=O)(=O)c1ccc(NC(=S)NC(=O)c2ccncc2)cc1 | 79µM* | ? | -9%[59 µM] | -27% | -25% | -23%
C=CCOc1cccc(C2/C(=C(\O)c3ccc4c(c3)OCCO4)C(=O)C(=O)N2Cc2cccnc2)c1 (stereo unspecified) | 15% | -2% | · | 50µM* | ? | -2%
CC(C)c1cccc(C(C)C)c1NC(=O)c1nn(C)c(=O)c2ccccc12 | · | 3% | · | · | · | ·
CCOC(=O)C1(Cc2ccccc2F)CCCNC1 (stereo unspecified) | · | 27% | · | · | · | ·
CCCN(C(=O)c1ccc2c(=O)n3c(nc2c1)CCCC3)c1ccc(C(C)C)cc1 | · | 0% | · | · | · | ·
COc1ccc(-c2cc(N3CCC(NC(=O)Cc4ccccc4)CC3)n[nH]2)cc1 | · | 33% | · | · | · | ·
CC(=O)c1sc(-c2ccccn2)nc1C | -4% | · | 35µM* | 6% | · | ·
COC(=O)[C@@H]1Cc2ncn(Cc3ccccc3)c2CN1S(=O)(=O)c1ccc(C)cc1 | · | 67%[176 µM] | · | · | · | ·
COc1ccc(OC)c2c(C)cc(N3CCN(C(=O)c4ccc(C)cc4)CC3)nc12 | 11% | -3% | ? | 50µM* | ? | -36%
C/C(=N\OC(=O)c1c(-c2ccccc2Cl)noc1C)c1ccncc1 | 5µM* | 4% | · | -15% | -10% | 1%
CC[n+]1c(C)n(C)c2cc(S(=O)(=O)N(C)C)ccc21 | -4% | 8% | · | -39% | ? | 20%
